The whole screen tested about 68,000 compounds, of which about 2,700 (4%) showed an effect of 50% or more. The sample holds strong results, similar compounds and a random draw of the others, so the mix is not that of the screen.
The molecules below were run on Plasmodium berghei (assay: Screen against P. berghei liver stage (PbLuc), transformed with Luciferase, at 2uM). Conditions: tested at 2 uM.
Format: functional, HepG2

Going from `O=C(O)c1ccccc1-n1cnc(CN2CCCc3ccccc32)c1` to `O=C(CCN1CCCC1=O)Nc1cnn(-c2ccccc2Cl)c1`, the INHIBITION falls from 37.36% to 25.35%.

Going from `CN1CC(=O)N(c2cnn(C)c2)CC12CCN(Cc1nccn1C)C2` (centres undefined) to `Cn1ccnc1CN1CCN(Cc2ccc(C#N)cc2)CC1`, the INHIBITION falls from 8.65% to -19.95%.

Going from `Cc1ccc(N2CC3(COCCN(Cc4ccncc4)C3)OCC2=O)s1` (centres undefined) to `Cc1ccc(N2CC3(COCCN(Cc4ccccn4)C3)OCC2=O)s1` (centres undefined), the INHIBITION rises from -37.34% to 40%.

Going from `Cc1ccc(N2CC3(COCCN(Cc4nccs4)C3)OCC2=O)s1` (centres undefined) to `Cc1ccc2cc(CN(C)Cc3nccs3)c(=O)[nH]c2c1`, the INHIBITION falls from 58% to -0.38%.

Going from `O=C(CCN1CCOC1=O)Nc1cnn(-c2ccccc2Cl)c1` to `O=C(CCCN1CCOC1=O)Nc1cnn(-c2ccccc2Cl)c1`, the INHIBITION falls from 51.46% to -16.28%.

Going from `CCn1cnnc1CNC(=O)N(C)Cc1c(F)cccc1Cl` to `CCn1cc(C(=O)N(C)Cc2c(F)cccc2Cl)cn1`, the INHIBITION rises from -17.88% to 53.13%.

Going from `CN(Cc1c(F)cccc1Cl)C(=O)Cn1cnc(C#N)n1` to `CN(Cc1c(F)cccc1Cl)C(=O)Nc1cnn(CC(N)=O)c1`, the INHIBITION rises from -6.73% to 11.07%.

First: CN(Cc1c(F)cccc1Cl)C(=O)c1cnn(CCN2CCOCC2)c1
Second: CN(Cc1c(F)cccc1Cl)C(=O)c1cnn(CCN2CCCCC2)c1
The INHIBITION of the first is lower: -9.03% for the first, 60.04% for the second.

Compared with `Cc1nc(C2CCCN(C(=O)c3ccc(Cl)cn3)C2)no1` (centres undefined), `CC(=O)Nc1nc(C(=O)N2CCCC(n3nc(C)nc3C)C2)cs1` (centres undefined) is higher in INHIBITION: -29.54% for the first, 9.17% for the second.

Going from `CN(C)C(=O)c1cccc(CCNS(=O)(=O)c2ccccc2)c1` to `CC1CCN(c2ccc(=O)n(CC(=O)N(C)Cc3ccccc3)n2)CC1`, the INHIBITION falls from 49.08% to -7.56%.

Compared with `NS(=O)(=O)CCN1CCOC(c2ccsc2)C1` (centres undefined), `CN(Cc1ccco1)C(=O)NCc1nnc2n1CCC2` is lower in INHIBITION: -10.36% for the first, -18.86% for the second.

Going from `COc1cc(N2C[C@@H]3COC[C@]3(COCc3cccc(C)n3)C2)ncn1` to `O=C(c1ccc(F)cc1)N1C[C@@H]2COC[C@]2(COc2cccnc2)C1`, the INHIBITION falls from 0.14% to -55.8%.

First: COC(C)(C)CNC(=O)N1CCCC1c1c(C)n[nH]c1C (centres undefined)
Second: Cc1cc(CN(C)C(=O)CN2CCCC2=O)no1
The INHIBITION of the first is lower: 22.83% for the first, 51.36% for the second.

Going from `CN(Cc1ccco1)C(=O)NCc1ccnc(SC(C)(C)C)c1` to `Cc1cc(CN(C)C(=O)NCc2ccnc(SC(C)(C)C)c2)no1`, the INHIBITION falls from 53.29% to 14.69%.

Going from `CC(C)c1cc(CN(C)C(=O)CN2CCCCC2=O)no1` to `Cc1cc(CN(C)C(=O)CN2CCCCCC2=O)no1`, the INHIBITION rises from -11.61% to 33.35%.

Going from `Cc1cc(CN(C)C(=O)NCc2ccco2)no1` to `Cc1cc(CN(C)C(=O)NC(C)Cc2ccco2)no1` (centres undefined), the INHIBITION falls from 66.88% to 45.62%.

First: Cc1cc(CN(C)C(=O)NCc2ccccn2)no1
Second: Cc1ccsc1C(=O)N(C)Cc1ccncc1
The INHIBITION of the first is higher: 26.62% for the first, -32.02% for the second.

Going from `CC(CO)NC(=O)Nc1ccc(CC#N)cc1` (centres undefined) to `Cc1noc(C(C)N(C)CC(=O)NCCc2ccc(Cl)cc2)n1` (centres undefined), the INHIBITION falls from 20.32% to 11.8%.

Going from `CCc1nc2n(n1)CC(Nc1ccnc(-c3ccccc3)n1)CC2` (centres undefined) to `Cc1nccc([C@@H]2C[C@H]3CN(S(=O)(=O)c4ccccc4)C[C@H]3O2)n1`, the INHIBITION rises from -1.33% to 32.41%.

Compared with `CC(C)C(=O)N1CCCC12CCCN(C(=O)c1ccno1)C2` (centres undefined), `CC(=O)N1CCN(C(=O)NC(C)Cn2ccnc2)CC1` (centres undefined) is higher in INHIBITION: 8.34% for the first, 14.47% for the second.

Going from `CN1CCN(C2COC3(CCN(c4ccc(C#N)cc4)CC3)C2)CC1` (centres undefined) to `N#Cc1ccc(N2CCC3(CC2)CC(N2CCOCC2)CO3)cc1` (centres undefined), the INHIBITION falls from 54.5% to -0.69%.

Compared with `COC1COC2(CCN(c3ccc(C#N)cc3)CC2)C1` (centres undefined), `CCn1ccnc1CN1CCN(Cc2ccc(C#N)cc2)CC1` is higher in INHIBITION: -13.61% for the first, 71.23% for the second.

Compared with `Cc1nn(C)c(N(C)C)c1CNC(C)COc1ccc(F)cc1F` (centres undefined), `CCN(CC)CCNC(=O)CCc1c(C)nn(-c2ccc(Cl)cc2)c1C` is higher in INHIBITION: 25.03% for the first, 36.85% for the second.

Compared with `Cn1cc(C(=O)N2C[C@H]3CC(Oc4ccccc4)C[C@H]3C2)cn1` (some centres undefined), `CSCC(=O)Nc1cccc(Oc2ccccn2)c1` is higher in INHIBITION: -36.58% for the first, -7.6% for the second.

Going from `O=C(COc1cc(Cl)cc(Cl)c1)NCc1nncn1C1CC1` to `O=C(COc1ccc(Cl)cc1)NCc1nncn1C1CC1`, the INHIBITION rises from -13.8% to 24.36%.

Going from `O=C(COc1cccnc1)NCc1nncn1C1CCCCC1` to `CCOCC(=O)Nc1cccc(Oc2ccccn2)c1`, the INHIBITION rises from 57.75% to 67.68%.

Going from `Cc1nc(CN2C(=O)CC[C@@H]3[C@H]2CCN3C2CCOCC2)cs1` to `Cc1cc(C(=O)N2CCc3c(ncnc3N3CCOCC3)C2)[nH]n1`, the INHIBITION rises from -6.68% to -0.79%.

First: Cc1cc(C(=O)N2CCc3ncnc(N4CCSCC4)c3CC2)[nH]n1
Second: O=C(c1cc[nH]n1)N1CCc2ncnc(N3CCSCC3)c2CC1
The INHIBITION of the first is higher: 64.2% for the first, 24.55% for the second.

Compared with `CSc1nc2ncc3c(=O)n(C)ccc3n2n1`, `Cn1cc(-c2cc(C(F)F)n3nc(CCC(=O)O)nc3n2)cn1` is higher in INHIBITION: 19.49% for the first, 48.58% for the second.

First: CCn1cc(-c2cc(C(F)F)n3nc(CCC(=O)O)nc3n2)cn1
Second: CCn1cc(-c2cc(C(F)F)n3nc(CC(=O)O)nc3n2)cn1
The INHIBITION of the first is higher: 61.61% for the first, -20.05% for the second.

Compared with `OCC(O)CN1CCc2onc(-c3ccc(C(F)(F)F)cc3)c2C1` (centres undefined), `Fc1ccc(F)c(CN2CCC(c3cc4ncccc4cn3)CC2)c1` is higher in INHIBITION: -83.25% for the first, -20.28% for the second.

Going from `CC(C)c1nnc2ccc(N3CCC(C(=O)O)CC3)nn12` to `CCn1ccnc1CN1CCN(Cc2cccc(C#N)c2)CC1`, the INHIBITION falls from 16.54% to -49.45%.

Going from `CCC(=O)NCc1cc(Br)c(OC)c(OC)c1` to `CCCC(=O)NCc1cc(Br)c(OC)c(OC)c1`, the INHIBITION rises from -11.19% to 0.63%.

Going from `CCS(=O)(=O)NCc1cc(Br)c(OC)c(OC)c1` to `CCOCCC(=O)Nc1cccc(Oc2ccccn2)c1`, the INHIBITION falls from 68.69% to 3.59%.

Work on `CC(C)(C)c1cc(CN2CCOCC(O)C2)n[nH]1` (centres undefined) yielded an INHIBITION of -67.78%.

Source: ChEMBL document CHEMBL4513216, “Probing the Open Global Health Chemical Diversity Library for Multistage-Active Starting Points for Next-Generation Antimalarials” (ACS Infect Dis, 2020)
